Hits are enriched below; roughly 3.4% of the tested compounds scored in any of these assays.
NTR1 ag: agonists of human NTR1, primary screen, imaging, U2OS cells, beta-arrestin-GFP, high content; Neurotensin receptor type 1 (Homo sapiens), P30989; NTR1-U2OS beta-arrestin-GFP spot imaging, agonist mode; activation, % at 20 µM; 330,000 compounds, 0.17% hits; AID 493036, 2011;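 active means activation at or above 40% of the spot to cytoplasm intensity ratio, with at least 20 cells analyzed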;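 further: 0% = DMSO without peptide and 100% = 100 nM NTR1 peptide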
MEKK2 WT-MEK5: modulators of MEK5 binding to wildtype MEKK2, primary screen, biochemical, multiplex bead flow cytometry, Alexa488-MEK5; 290,000 compounds, 1.1% hits; Alexa488-MEK5 binding to MEKK2 WT; actives lie on both sides; Mitogen-activated protein kinase kinase kinase 2 (Homo sapiens), Q9Y2U5; binding response (% of control), % at 10 µM; in the data active means binding response below about 67% or above about 130%
ANO1 block: TMEM16A chloride channel inhibitors, primary screen, cell-based, HTS; Anoctamin-1 (Mus musculus), Q8BHY3; HEK293 TMEM16A/YFP iodide influx fluorescence, ionomycin; normalized B-score (activity score, 25-100; higher = stronger inhibition) at 10 µM; 310,000 compounds, 1.2% hits; AID 588511, 2011;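 active means ratio plate-corrected score three or more library SD toward inhibition, starting fluorescence score within five deviations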;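 further: score derived from kinetic fluorescence span divided by baseline fluorescence per well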
MEKK2mut PB1 HTS: MEK5 binding signal on mutant MEKK2 PB1, primary screen, biochemical, multiplex bead flow cytometry, Alexa488-MEK5. percent response, % at 10 µM. Alexa488-MEK5 binding to MEKK2 mutant. AID 1530, 2009. 290,000 compounds, 0.35% hits; in the data active means percent response above about 24%, passing the limit was not always enough
TMEM16A act: TMEM16A chloride channel activators or potentiators, primary screen, cell-based, HTS. Anoctamin-1 (Mus musculus), Q8BHY3. HEK293 TMEM16A/YFP-H148Q/I152L, iodide quench fluorescence; stronger effect = lower value. B-score at 10 µM. 340,000 compounds, 0.3% hits;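 active means fluorescence-ratio B-score plate-corrected deviation score at least 3 library SD below zero, with starting fluorescence score within 5 deviations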;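 further: channel opened by trigger with iodide after compound preincubation; score built on the fluorescence ratio of max minus min over baseline; more negative score means more quench and so TMEM16A activation or potentiation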
MEKK3 PB1 HTS: modulators of MEKK3-MEK5 PB1 binding, primary screen, biochemical, wildtype MEKK3, multiplex bead flow cytometry, Alexa488-MEK5; AID 1529, 2009; Mitogen-activated protein kinase kinase kinase 3 (Homo sapiens), Q99759; 290,000 compounds, 1.4% hits; binding response (% of control), % at 10 µM; bead-based flow cytometry, Alexa488-MEK5 binding to MEKK3; actives lie on both sides; 0 = blocked by unlabeled MEK5, 100 = vehicle;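 active means binding response more than 3 SD above or below the average of its plate-row segment, actives on both sides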;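 further: Alexa488 bead fluorescence after subtracting the streptavidin-only scavenger bead signal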
MEKK2wt confirm: modulators of MEK5 binding to wildtype MEKK2, confirmation, biochemical, single concentration, multiplex bead flow cytometry; binding response (% of control), % at 10 µM; 5,900 compounds, 2.4% hits; shares compounds with MEKK3 PB1 HTS; Alexa488-MEK5 binding to MEKK2 WT; actives lie on both sides; AID 1892, 2009; in the data active means binding response below about 16% or above about 210%; inactive means in between
MEKK2mut-MEK5: mutant MEKK2 PB1-MEK5 binding signal retest – biochemical, single concentration, multiplex bead flow cytometry, confirmation; shares compounds with MEKK3 PB1 HTS; Alexa488-MEK5 binding to MEKK2 mutant; percent response, % at 10 µM; 5,900 compounds, 2% hits; in the data active means percent response mostly above about 71%, no sharp cut-off; inactive means mostly below about 38%;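 further: higher means compound restores mutant binding toward wildtype level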
MEKK3 confirm: MEKK3 wild-type PB1 binding to MEK5, inhibitors, confirmation, biochemical, bead multiplex flow cytometry, single concentration, wildtype | shares compounds with MEKK3 PB1 HTS | Alexa488-MEK5 binding to MEKK3; stronger effect = lower value | binding response (% of control), % at 10 µM | 5,900 compounds, 1.8% hits | AID 1894, 2009;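 active means binding response below 72% of control, or above a set upper limit, though filed actives all read lower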;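 further: 100% = DMSO only wells and 0% = binding blocked by excess unlabeled MEK5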
The depositor's hits bear a star; i = inactive; . = not tested or not shown; [ ] = remark or other dose.

SMILES	NTR1 ag	MEKK2 WT-MEK5	ANO1 block	MEKK2mut PB1 HTS	TMEM16A act	MEKK3 PB1 HTS	MEKK2wt confirm	MEKK2mut-MEK5	MEKK3 confirm
CN(C)CCCNc1nc2sc3c(c2c(=O)n1CCc1ccccc1)CCCCC3	3	183*	i	49	i	111	166	45	108
COc1cc(CNc2cccc3[nH]c(C(F)(F)F)nc23)cc(OC)c1	6	149*	i	24*	i	109	100	0	106
O=C(C1COc2ccccc2O1)N1CCN(S(=O)(=O)c2ccccc2)CC1 (stereo unspecified)	1	106	i	3	i	105	.	.	.
COc1ccccc1N1C(=O)C=C(Sc2nc(C)cc(C)n2)C1=O	0	97	i	2	i	101	.	.	.
CN1CCN(C(=O)c2ccccc2NC(=O)CCN2C(=O)c3ccccc3C2=O)CC1	1	104	i	1	i	100	.	.	.
Cc1cc(Cl)cc(C)c1OCC(=O)N1CCN(c2ncccn2)CC1	-2	.	.	.	i	.	.	.	.
COCCNC(=O)Nc1ccc2nc(-c3cccs3)c(-c3cccs3)nc2c1	3	67*[inhibitor]	i	-3	i	92	67	-18	90
N=c1c(-c2nc3ccccc3[nH]2)cc(C(=O)c2ccco2)nn1-c1ccccc1	6	99	i	-1	i	101	.	.	.
O=C(NCCCN1CCN(c2cccc(Cl)c2)CC1)c1cccc(N2CCCC2=O)c1	1	125	i	27*	i	109	113	20	107
COCCCn1cnnc1SCc1nc2sc(C(C)=O)c(C)c2c(=O)[nH]1	1	100	i	6	i	98	.	.	.
CCC[C@@H](CN[C@@H](CNC)C(C)C)NCCCCc1ccccc1	9	119	i	-3	i	104	.	.	.
COc1ccc(-n2c(SCc3cn4c(C)cccc4n3)nc3ccccc3c2=O)cc1OC	3	110	i	7	i	118	.	.	.
C#CCOCCOCCOCCNc1nc(N2CCN(C(=O)[C@H]([C@@H](C)CC)n3cc([C@@H](N)CO)nn3)CC2)nc(N2CCN(C(=O)[C@H](Cc3ccc(O)cc3)n3cc([C@@H](N)CC(C)C)nn3)CC2)n1	-3	116	i	3	i	75	.	.	.
COC(=O)c1cccc(N(C(=O)c2cnccn2)C(C(=O)NC2CCCCC2)c2cn(C)nc2C)c1 (stereo unspecified)	-1	58	i	-28	i	46*[inhibitor]	105	2	98
N=c1n(CC(=O)c2ccc(Br)s2)c2ccccc2n1Cc1ccccc1	10	158*	i	39	i	102	145	11	100
CCn1c(C)c(C)c2cc(C(=O)NCCCN3CCCCCC3)ccc21	0	136*	i	17	i	100	.	.	.
C=CCn1c(CCNC(=O)c2ccccc2F)nnc1SCC(=O)Nc1nc2ccccc2s1	-2	87	i	-3	i	84	.	.	.
CC(=O)N1N=C(c2ccccc2)CC1c1cn(C)c2ccccc12 (stereo unspecified)	4	113	i	3	i	157*	98	4	103
CN1CCN(C2=C(Cl)C(=O)c3ccccc3C2=O)CC1	.	.	.	.	i	.	.	.	.
CCOC(=O)c1sc2nc(CSc3ccccc3)nc(NCCN(C)C)c2c1C	0	176*	i	40	i	110	145	32	104
CCOC(=O)C(NC(=O)Nc1ccc(Cl)cn1)(Oc1ccccc1)C(F)(F)F (stereo unspecified)	-1	104	i	4	i	153*	105	4	104
COc1ccc(CC(=O)Nc2nc3ccccc3[nH]2)cc1	-2	95	i	-11	i	96	.	.	.
CC(=O)Oc1ccc(C(=O)Nc2cccc(C(=O)Nc3ccccc3C(=O)O)c2)cc1	1	105	i	6	i	106	.	.	.
CC1(C)c2ccccc2-c2nc3ccccc3cc2C1N1CCOCC1 (stereo unspecified)	.	.	.	.	i	.	.	.	.
CCOC(=O)C(C)NC(=O)c1cn(-c2ccc(OC)cc2)c(=O)c2ccccc12 (stereo unspecified)	0	103	i	0	i	103	.	.	.
SMILES	NTR1 ag	MEKK2 WT-MEK5	ANO1 block	MEKK2mut PB1 HTS	TMEM16A act	MEKK3 PB1 HTS	MEKK2wt confirm	MEKK2mut-MEK5	MEKK3 confirm
FC(F)(F)c1cccc(NC(=S)NC(c2ccccc2)c2ccccc2)c1	.	169*	i	10	i	152*	176	42	106
CCOC(=O)C1=C(C)NC(C)=C(C(=O)OC)C1c1ccco1 (stereo unspecified)	2	97	i	4	i	100	.	.	.
COc1ccccc1NS(=O)(=O)c1cccc(NC(=O)c2ccc3ccccc3n2)c1	2	107	i	15	i	105	.	.	.
CC1CCN(C(=O)CCC(=O)N2CC(C)Oc3ccccc32)CC1 (stereo unspecified)	4	102	i	2	i	101	.	.	.
Cc1cccc(NS(=O)(=O)c2cccc(C(=O)NCC(c3ccco3)N(C)C)c2)c1 (stereo unspecified)	1	.	i	.	i	.	.	.	.
CCOC(=O)c1ccc(NC(=O)COc2ccccc2CNCCc2ccccc2)cc1	13	206*	i	39	i	102	175	42	105
COc1cc(C(=O)NCc2ccc(C)cc2)ccc1OCc1c(C)noc1C	0	106	i	9	i	106	.	.	.
O=C(Nc1ccccc1)N(C1=NCCCCS1)c1ccccc1	1	99	i	2	i	98	.	.	.
Cc1cc(C)c(NC(=O)C2CCCN2CCOC(=O)c2ccccc2)c(C)c1 (stereo unspecified)	0	106	i	0	i	142*	109	5	106

Bioassay records from PubChem BioAssay.
